Assay outcomes as filed in PubChem BioAssay.
The list is not random: actives were taken first. Their share in the collection is about 3.9%.
HIF-2a block – HIF-2a inhibition; 786-0 RCC cells HIF-2a reporter, luciferase luminescence, overnight; inhibition, % at 18.8 µM; hit rate 0.72% among 360,000; AID 624352;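 active = inhibition of the luminescence signal of 40% or more relative to plate controls, in a single-dose primary screen at 18.75 µM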
TROY NFkB inh – inhibitors of TROY-dependent NF-kB signaling; Q293 LMP1-TROYcd NF-kB luciferase reporter, 4 h; inhibition, % at 10 µM; hit rate 0.98% among 360,000; AID 1347056;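 active = compounds whose plate-normalised and pattern-corrected inhibition of the luciferase reporter signal at the single screening dose is 50% or more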
KKLEB cytotox – reduces viability of KKLEB cystic fibrosis airway cells; KKLEB CF airway cells viability, ATPlite luminescence, overnight; stronger effect = lower value; cells stimulated with P. aeruginosa culture filtrate; activity change (cytotoxicity), % at 5 µM; hit rate 0.36% among 360,000; AID 602141;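 active = corrected activity change at or below -50% at 5 µM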
CF NFkB inh – blocks PAF-induced NF-kB reporter in cystic fibrosis cells. inhibition, % at 5 µM. hit rate 0.86% among 360,000. KKLEB NF-kB-GFP reporter, GFP fluorescence overnight. AID 588850;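 active = at least 50% inhibition at 5 µM, scaled per plate between neutral and stimulator controls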;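 note: PAF is a Pseudomonas aeruginosa culture filtrate used as stimulus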
Peg3 prom inh – inhibitors of Peg3 promoter; HeLa PEG-Prom luciferase reporter, luminescence, overnight; inhibition, % at 20 µM; hit rate 1.7% among 360,000; AID 588405;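 active = inhibition of at least 50% at 20 µM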
TWEAK Fn14 block – TWEAK-Fn14 signaling inhibition | inhibition, % at 10 µM | hit rate 2% among 360,000 | TWEAK-stimulated Fn14 reporter cells, luciferase luminescence, 8 h; in the data active = inhibition above about 50%
Large screens that a line does not name were inactive.

O=C(NC1CCN(S(=O)(=O)c2ccccc2C(F)(F)F)CC1)c1ccco1	TWEAK Fn14 block 56
O=C(NCCc1ccccc1)c1cc(=O)[nH]c2ccccc12	none
Cc1ccc(S(=O)(=O)N(C(=O)c2ccncc2)c2ccc(OC(=O)c3ccncc3)c3ccccc23)c(C)c1	Peg3 prom inh 51
CC(C)C1Nc2c(O)cc(Cl)c([N+](=O)[O-])c2C2C=CCC21 (configuration not stated)	TROY NFkB inh 58
CCCN1CCC(=O)N([C@H](CSc2ccccc2)CC(C)C)CC1	none
COc1ccc(C(OCC(O)CNCCc2ccc(S(N)(=O)=O)cc2)c2ccc(OC)cc2)cc1 (configuration not stated)	none
Cc1ccc(C(=O)Nc2nnc(SCC(=O)N3CCCc4ccccc43)s2)cc1	KKLEB cytotox -97, TWEAK Fn14 block 55
c1ccc(-c2cn(-c3ccccc3)c3ncnc(N4CCCCC4)c23)cc1	none
CCC(=O)NC(c1cc(Cl)c2cccnc2c1O)C(C)C (configuration not stated)	none
CC1=C(C(=O)N2CCCCCC2)CC(CC(=O)NC2CCCCC2)C(=O)N1Cc1ccccc1 (configuration not stated)	none
O=C(NC(c1ccc(-c2ccccc2)cc1)c1cnccn1)C1CCN(CCOc2ccc(F)cc2)CC1 (configuration not stated)	Peg3 prom inh 50
c1cncc(-c2nnc(-c3cccnc3)nn2)c1	none
CN(C)c1ccc(CC(=O)N2CCCC(c3cc(C(=O)Nc4ccc(C(C)(C)C)cc4)no3)C2)cc1 (configuration not stated)	TWEAK Fn14 block 79
CCC(C)(C)c1ccc(OCCCC[n+]2cccc(C)c2)c(C(C)(C)CC)c1	CF NFkB inh 60.1, Peg3 prom inh 100.8, TWEAK Fn14 block 76.9
CCOc1ccccc1C1C(C(=O)OC)=C(N)OC2=C1C(=O)CCC2 (configuration not stated)	none
CCOC(=O)CSc1nnc(Cn2c(=O)sc3ccccc32)n1C	none
N=c1c(C(=O)NCc2ccc(F)cc2)cc2c(=O)n3ccccc3nc2n1Cc1ccco1	TROY NFkB inh 59, TWEAK Fn14 block 95
CC(C)(C)NC(=O)N1CCN(c2ncccc2C(F)(F)F)CC1	none
COc1ccc(/C=C2/Sc3ccc(C(=O)NCCN4CCCCCC4)cc3NC2=O)cc1	Peg3 prom inh 105
Cc1nc2sc(-c3ccccc3)cc2c(=O)n1N	TROY NFkB inh 61.1, Peg3 prom inh 58.0, TWEAK Fn14 block 94.0
CC(=O)Nc1nc(C)c(-c2csc(Nc3ccc(O)cc3)n2)s1	CF NFkB inh 78.1
CC[n+]1c(/C=C/N(C)c2ccccc2)n(-c2ccccc2)c2ccc(-c3nc4ccccc4s3)cc21	HIF-2a block 91, TROY NFkB inh 64, KKLEB cytotox -95, CF NFkB inh 92, Peg3 prom inh 112, TWEAK Fn14 block 107
NC(=S)n1[nH]c(-c2ccc([N+](=O)[O-])cc2)c(N=Nc2cccc(Cl)c2)c1=O	TROY NFkB inh 56, TWEAK Fn14 block 72
C=C1CCC[C@]2(C)C[C@H]3OC(=O)C(CNC(CC)CO)[C@H]3CC12 (some centres not stated)	TWEAK Fn14 block 57.2
NC(Cc1ccc(C(F)(F)F)cc1)c1csc(NC(=O)Nc2ccccc2)n1 (configuration not stated)	Peg3 prom inh 94
O=C(Nc1nc2ccccc2s1)c1ccc([N+](=O)[O-])o1	none
Cc1oc(=O)c(NC(=O)c2ccccc2)cc1C(N)=O	none
Cc1ccc(-c2nnn3c2nc(Cl)c2ccccc23)cc1	none
Cc1cc(OCc2cc(C(=O)N3CCN(CC4CC4)CC3)no2)cc(C)c1Cl	none
COc1cc(/C=C/c2nc(N)nc(-c3ccccc3O)n2)cc(OC)c1OC	TWEAK Fn14 block 53
Cc1cccc(Sc2ccc([N+](=O)[O-])cc2[N+](=O)[O-])n1	none
COc1ccccc1CNC(=O)Nc1nc(C(N)CCc2ccccc2)cs1 (configuration not stated)	Peg3 prom inh 96.7
CCN(c1ccccc1)S(=O)(=O)c1cc(NC(=O)Nc2ccccc2C#N)ccc1Cl	none
Cc1c(CNCC(C)c2ccccc2)c(C(=O)O)c(C)n1Cc1ccccc1 (configuration not stated)	none
O=C(O)C1Nc2c(Cl)cc(Cl)c(Cl)c2C2C=CCC12 (configuration not stated)	none
O=C(NC(=S)Nc1ccc(N2CCOCC2)cc1)c1ccc2c(c1)OCCO2	TROY NFkB inh 59.6, TWEAK Fn14 block 51.3
C=C(C)c1cccc(C(C)(C)NC(=O)Nc2ccc(C)cn2)c1	none
Cc1nn(-c2ccccc2)c(N2CCCC2)c1/C=N/NC(=S)Nc1ccccc1F	TROY NFkB inh 64.5
Cn1cc(-c2coc3c(C(=O)Nc4ccccc4)cccc23)cn1	none
CCOc1c(Cl)cc(CNc2ccc(S(N)(=O)=O)cc2)cc1OC	none
CCOc1cc(N(CC)CC)ccc1/C=C(/C#N)c1nc2ccccc2[nH]1	TROY NFkB inh 59.8, TWEAK Fn14 block 69.5
Nc1nc2ccccc2n1/N=C/c1ccc2c(c1)OCO2	none
CCOC(=O)C1CCCN(C(=O)C(C)(C)Oc2ccc(Cl)cc2)C1 (configuration not stated)	TWEAK Fn14 block 86
CC(=O)OCC(=O)[C@@]1(O)CC[C@H]2[C@@H]3CCC4=CC(=O)C=C[C@]4(C)[C@@]3(Cl)[C@@H](Cl)C[C@@]21C	CF NFkB inh 65
O=C(C1CCCN(S(=O)(=O)c2ccc(F)cc2)C1)N1CCCCC1 (configuration not stated)	none
CCN(CC)S(=O)(=O)c1cc(NC(=O)c2ccc3c(c2)NC(=O)C(C)S3)ccc1C (configuration not stated)	TROY NFkB inh 67, TWEAK Fn14 block 89
CC(C)CC(NC(=O)c1ccco1)C(=O)Nc1ccc2c(c1)OCCO2 (configuration not stated)	TWEAK Fn14 block 76
Cc1c(C)n(Cc2ccccc2)c2ccc(C(=O)O)cc12	none
O=C(O)c1ccccc1SCc1cn2cc(Cl)ccc2n1	none
O=C(NCCc1csc(-c2ccc(Cl)cc2)n1)c1ccco1	none
CC1CCN(CCCNS(=O)(=O)c2cc(Br)cc3c2N(C(=O)C2CC2)CC3)CC1	TWEAK Fn14 block 73
O=C(O)c1cc2nc3c(c(C(F)(F)F)n2n1)CCCC3	none
O=c1cc(-c2ccccc2)nc(Sc2ccc([N+](=O)[O-])cc2[N+](=O)[O-])[nH]1	TWEAK Fn14 block 52
COc1ccc(CNC(=O)C(c2ccco2)N(Cc2cccs2)C(=O)Cc2cccs2)cc1 (configuration not stated)	none
CC(C)(C)c1cc(/C=C2\NC(=O)NC2=O)cc(C(C)(C)C)c1O	none
Cc1noc(C)c1S(=O)(=O)Nc1c(C)n(C)n(-c2ccccc2)c1=O	none
c1ccc(Nc2nc(-c3ccncc3)cs2)cc1	none
CC1CCCN(S(=O)(=O)c2ccc(C(=O)Nc3ccccc3-c3nc4ccccc4[nH]3)cc2)C1 (configuration not stated)	KKLEB cytotox -55.2, CF NFkB inh 67.9
CCc1ccc(OCC(=O)Nc2ccc3c(c2)COC3=O)cc1	none
CC(C)(C)n1ncc2c(=O)n(CC(=O)N3CCc4ccccc43)cnc21	TROY NFkB inh 60.2, TWEAK Fn14 block 58.8
O=C(CN1c2ccccc2Sc2ccccc21)NNC(=S)Nc1ccc(Cl)cc1Cl	TROY NFkB inh 52, Peg3 prom inh 50
